Measurements: PubChem BioAssay AID687001 (Broad Institute, 2013)
Results with a measured potency or affinity are listed apart. Activity calls are given as the source filed them.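 How the source made its calls: active means signal-lowering compounds whose fitted half-maximal concentration is at or below twice the top tested dose in every run; inconclusive means runs disagree, flat 30 to 70% inhibition, or poor curve fit; inactive means the rest.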

What follows are compounds tested against Protein S100-A4 (Homo sapiens) (UniProt P26447) (assay: S100A4-myosin IIA binding inhibitor potency, dose response, biochemical, fluorescence polarization, cherry-picked hits (AID 687001)). Conditions: FP, S100A4/TAMRA-myosin IIA peptide binding; series mostly up to 11 µM.
Protein S100-A4 (Homo sapiens), sequence (P26447 whole entry, looked up): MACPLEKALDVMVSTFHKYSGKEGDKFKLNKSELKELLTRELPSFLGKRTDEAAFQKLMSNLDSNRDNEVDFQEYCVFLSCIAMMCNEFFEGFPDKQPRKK

outcome, inactive:
Cc1cc(C)nc(NC(=O)CCN2C(=O)c3ccccc3S2(=O)=O)n1, CC(C)NC(=O)N(C)C[C@@H]1Oc2ccc(NS(=O)(=O)c3ccccc3)cc2C(=O)N([C@H](C)CO)C[C@@H]1C, Cc1ccc(S(=O)(=O)Nc2ccc3c(c2)C(=O)N([C@@H](C)CO)C[C@@H](C)[C@@H](CN(C)S(=O)(=O)c2cn(C)cn2)OCCCC[C@@H](C)O3)cc1, C[C@@H]1CCCCO[C@@H](CN(C)S(=O)(=O)c2ccccc2)[C@@H](C)CN([C@@H](C)CO)C(=O)c2cc(NC(=O)CCCN(C)C)ccc2O1, O=C(Nc1ccc(S(=O)(=O)N2CCCCC2)cc1)C1CC(=O)N(Cc2ccccc2)C1 (centres undefined), COc1ccc2c3c(n(C)c2c1)[C@@H](CO)N(C(=O)Nc1ccc(F)cc1)CC31CCN(C)CC1, C[C@@H]1CN([C@@H](C)CO)S(=O)(=O)c2ccc(Br)cc2O[C@@H]1CN(C)Cc1ccncc1, CN1CCN(C(=O)C[C@@H]2C=C[C@@H](NS(=O)(=O)c3cccc(F)c3)[C@@H](CO)O2)CC1, O=S(=O)(NCC(c1ccc2c(c1)OCO2)N1CCN(c2ccccc2)CC1)c1ccccc1 (centres undefined), C[C@@H]1CCCCO[C@@H](CN(C)C(=O)Cc2ccccc2)[C@H](C)CN([C@@H](C)CO)C(=O)c2cc(NC(=O)Cc3ccccc3)ccc2O1, C[C@@H]1CN([C@@H](C)CO)C(=O)c2cc(NC(=O)CCCCCC(=O)Nc3ccccc3N)ccc2O[C@H]1CN(C)C(=O)Nc1ccc2c(c1)OCO2, O=C(O)c1cccc(C(=O)O)c1S(=O)Cc1ccccc1 (centres undefined), O=C(OCC(=O)N1CCCC1=O)c1ccc(Cl)cc1[N+](=O)[O-], COC(=O)[C@@H]1[C@@H](CO)[C@@H]2Cn3c(ccc(-c4ccccc4)c3=O)[C@@H]2N1C(=O)CC1CC1, CC=Cc1ccc2n(c1=O)C[C@@H]1[C@@H](CO)[C@H](C(=O)NCc3ccc4c(c3)OCO4)[C@H]2N1C(C)=O (mixture of isomers), CCCn1cnc2c(oc3ccccc32)c1=O, CN(C)C(=O)c1cccc(-c2ccc3c(c2)[C@H]2[C@H](CCN2C(=O)C2CC2)[C@@H](CO)N3)c1, CCOc1ccccc1N, C[C@H]1CN([C@@H](C)CO)C(=O)c2cc(Br)cnc2O[C@H]1CN(C)C(=O)c1ccccc1F, CCN(CC(=O)NCc1ccc(F)cc1)C(=O)/C=C/c1ccc(OC)c(S(=O)(=O)NC(C)C)c1, O=C1NC(Cc2ccc(Cl)cc2)COCc2cnnn2CCC1c1ccccc1 (centres undefined), Cc1cnc(C(=O)OCC(=O)c2ccccc2)cn1, COC(=O)[C@]12CCCCC=C1N(Cc1ccc(Cl)cc1Cl)C(=O)[C@H](CC(=O)N1CCCC1)C2, Cn1cccc1C(=O)NNC(=O)c1ccccc1Br, O=C(NCC[C@H]1CC[C@@H](NS(=O)(=O)c2ccccc2F)[C@H](CO)O1)c1ccc(F)cc1, CCCCSc1nnc(-c2ccccc2N)c(=O)[nH]1, CC(=O)Nc1ccc(S(=O)(=O)Nc2ccc3c(c2)OCO3)cc1, C[C@H](CO)N1C[C@H](C)[C@H](CN(C)C)Oc2ccc(NS(=O)(=O)c3ccccc3)cc2CC1=O, COc1ccc(CNC(=O)CN(C(=O)CCC(=O)Nc2ccccn2)c2ccc(C)cc2)cc1, COCCCNc1nc2ccccc2nc1NS(=O)(=O)c1cc(Cl)ccc1Cl, C[C@@H]1CN([C@H](C)CO)S(=O)(=O)c2ccc(C3=CCCCC3)cc2O[C@@H]1CN(C)Cc1ccccc1, C[C@@H]1CN([C@@H](C)CO)C(=O)c2cc(/C=C/c3ccccc3)cnc2O[C@H]1CN(C)S(=O)(=O)c1cccs1, Cc1ccc(-c2csc(NC3OC(=O)c4ccccc43)n2)cc1 (centres undefined), COc1ccc(CNC(=O)c2cc(S(=O)(=O)N3CCCCC3)ccc2Cl)cc1OC, COc1ccc(C(=O)OCc2nnc(-c3ccccc3)o2)cc1S(=O)(=O)N1CCOCC1, C[C@@H]1CN([C@H](C)CO)C(=O)c2cc(NS(=O)(=O)c3ccc(F)cc3)ccc2O[C@@H](C)CCCCO[C@@H]1CN(C)C(=O)NC1CCCCC1, COc1ccc(-c2sc3ccccc3c2-c2ccc(OCCN(C)C)cc2)cc1, S=c1[nH]nc(Nc2cccc3ccccc23)s1, C[C@H]1CN([C@@H](C)CO)C(=O)c2cc(NC(=O)CCC(F)(F)F)ccc2O[C@@H]1CN(C)S(=O)(=O)c1cn(C)cn1
